# Data published in PubChem BioAssay (NCATS).
# Results filed as inconclusive are left out. The source made the active and inactive calls. The call rests on the fitted dose curve; in most records, active means well fitted curve in the direction sought with a large enough effect; inconclusive means small, poorly fitted or top-dose-only effect, or another doubt; inactive means no such curve, though single readings can be large; an effect the other way counts as inactive or inconclusive.
# Key:
# [1] = Quantitative High-Throughput drug screen in 47 multiple myeloma cell lines against the NCATS MIPE library collection: FR4_PLB cell viability assay (AID 1918924; further: nearly all actives have a fitted effect of over 35% in size)
# Summary of the method: (§1)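 Viability readout: CellTiter-Glo luminescence following 5 min room-temperature incubation with reagent. Prior exposure: 48 h, 37C, humidified 5% CO2, 500 cells per well.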
# [2] = Quantitative High-Throughput drug screen in 47 multiple myeloma cell lines against the NCATS MIPE library collection: Delta47_JCRB cell viability assay (AID 1918925; further: nearly all actives have a fitted effect of over 45% in size)
# Summary of the method: (§2)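 qHTS of the MIPE 4.0 collection: 500 myeloma cells/well, 48 h drug exposure at 37C in 5% CO2, then CellTiter-Glo for 5 min at room temperature before luminescence reading.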
# [3] = Quantitative High-Throughput drug screen in 47 multiple myeloma cell lines against the NCATS MIPE library collection: AMO1_DSMZ cell viability assay (AID 1918927; further: nearly all actives have a fitted effect of over 30% in size)
# Summary of the method: as §2
# [4] = Quantitative High-Throughput drug screen in 47 multiple myeloma cell lines against the NCATS MIPE library collection: ARP1_JJKsccF8 cell viability assay (AID 1918928; further: nearly all actives have a fitted effect of over 40% in size)
# Summary of the method: (§3)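 Myeloma cells, 500 per well, were exposed to MIPE 4.0 drugs by pin transfer for 48 h at 37 °C, 5% CO2. Viability was read as ATP luminescence with CellTiter-Glo, normalised to DMSO-only (100%) and medium-only (0%) wells.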
# [5] = Quantitative High-Throughput drug screen in 47 multiple myeloma cell lines against the NCATS MIPE library collection: ARD_JJKsccE7 cell viability assay (AID 1918929)
# Summary of the method: as §2
# [6] = Quantitative High-Throughput drug screen in 47 multiple myeloma cell lines against the NCATS MIPE library collection: Karpas620_DSMZ cell viability assay (AID 1918959); further: nearly all actives have a fitted effect of over 30% in size
# Summary of the method: as §1
# [7] = Quantitative High-Throughput drug screen in 47 multiple myeloma cell lines against the NCATS MIPE library collection: KHM11_PLB cell viability assay (AID 1918962); further: nearly all actives have a fitted effect of over 35% in size
# Summary of the method: as §1
# [8] = Quantitative High-Throughput drug screen in 47 multiple myeloma cell lines against the NCATS MIPE library collection: JIM3_ECACC cell viability assay (AID 1918963; further: nearly all actives have a fitted effect of over 35% in size)
# Summary of the method: as §1
# [9] = Quantitative High-Throughput drug screen in 47 multiple myeloma cell lines against the NCATS MIPE library collection: JIM1_ECACC cell viability assay (AID 1918964)
# Summary of the method: as §2
# [10] = Quantitative High-Throughput drug screen in 47 multiple myeloma cell lines against the NCATS MIPE library collection: INA6_PLB cell viability assay (AID 1918965; further: nearly all actives have a fitted effect of over 55% in size)
# Summary of the method: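 Approved and investigational drugs from MIPE 4.0 were added by pin tool to 500 cells per well. After 48 hours at 37C, ATP-based CellTiter-Glo luminescence indicated remaining viability.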
# [11] = Quantitative High-Throughput drug screen in 47 multiple myeloma cell lines against the NCATS MIPE library collection: EJM_DSMZ cell viability assay (AID 1918926; further: nearly all actives have a fitted effect of over 30% in size)
# Summary of the method: as §2
# [12] = Quantitative High-Throughput drug screen in 47 multiple myeloma cell lines against the NCATS MIPE library collection: JJN3_DSMZ cell viability assay (AID 1918966; further: nearly all actives have a fitted effect of over 50% in size)
# Summary of the method: as §2
# [13] = Quantitative High-Throughput drug screen in 47 multiple myeloma cell lines against the NCATS MIPE library collection: KMM1_JCRB cell viability assay (AID 1918960); further: nearly all actives have a fitted effect of over 30% in size
# Summary of the method: as §3
# Potency means the concentration at half of the fitted maximal effect.
Compound,Potency [1],Potency [2],Potency [3],Potency [4],Potency [5],Potency [6],Potency [7],Potency [8],Potency [9],Potency [10],Potency [11],Potency [12],Potency [13]
C[C@]12CC[C@H]3[C@@H](CCC4=CC(=O)CC[C@@]43C)[C@H]1CC[C@H]2O,inactive,inactive,inactive,inactive,inactive,inactive,inactive,inactive,inactive,inactive,,,
Cc1c(N)nc([C@H](CC(N)=O)NC[C@@H](N)C(N)=O)nc1C(=O)N[C@H](C(=O)N[C@@H](C)[C@H](O)[C@@H](C)C(=O)N[C@@H](C(=O)NCCc1nc(-c2nc(C(=O)NCCC[S+](C)C)cs2)cs1)[C@@H](C)O)C(O[C@H]1O[C@H](CO)[C@H](O)[C@@H](O)[C@@H]1O[C@H]1O[C@H](CO)[C@@H](O)[C@H](OC(N)=O)[C@H]1O)c1cnc[nH]1 (stereo partly drawn),inactive,469 nM (active),296 nM (active),,,,,,,,,,
CC(=CCCC1=CCC(C2=CC(=O)OC2O)OC1O)CCC1=C(C)CCCC1(C)C (stereo not drawn),inactive,inactive,,inactive,inactive,inactive,,inactive,inactive,inactive,inactive,,
CC=C(C)C(=O)O[C@H]1C(C)=C2[C@@H]3OC(=O)[C@@](C)(O)[C@@]3(O)[C@@H](OC(=O)CCC)C[C@](C)(OC(C)=O)[C@@H]2[C@@H]1OC(=O)CCCCCCC,26.4 nM (active),235 nM (active),,29.6 nM (active),,inactive,332 nM (active),264 nM (active),,93.5 nM (active),37.2 nM (active),46.9 nM (active),
C[C@@H]1O[C@@H](O[C@@H]2C=C3CC[C@@H]4[C@@H](CC[C@]5(C)[C@H](c6ccc(=O)oc6)CC[C@@]45O)[C@@]3(C)CC2)[C@H](O)[C@H](O)[C@H]1O,8.3 nM (active),26.4 nM (active),,20.9 nM (active),9.3 nM (active),20.9 nM (active),29.6 nM (active),29.6 nM (active),13.2 nM (active),26.4 nM (active),20.9 nM (active),46.9 nM (active),
C=C1C[C@H]2[C@H]3CCC(=O)[C@@]3(C)CC[C@@H]2[C@@]2(C)C=CC(=O)C=C12,,,18700 nM (active),,,23500 nM (active),,,,20900 nM (active),,14800 nM (active),
C#C[C@]1(O)C=C[C@@H]2[C@@H]3CCC4=CC(=O)CC[C@@H]4[C@H]3CC[C@@]21CC,inactive,,,inactive,,inactive,,inactive,,,inactive,,
CC(C)N[C@@H]1CCn2c(=O)[nH]c3cccc(c32)[C@@H]1O,,14800 nM (active),5900 nM (active),11800 nM (active),6620 nM (active),5260 nM (active),13200 nM (active),9350 nM (active),,,14800 nM (active),9350 nM (active),743 nM (active)
C=CCON=C(C[C@H]1O[C@@H]2O[C@]3(C)CC[C@@H]4[C@H](C)CC[C@@H]([C@H]1C)[C@@]24OO3)[C@H]1O[C@@H]2O[C@]3(C)CC[C@H]4[C@H](C)CC[C@@H]([C@@H]1C)[C@@]24OO3,,372 nM (active),118 nM (active),20.9 nM (active),132 nM (active),,418 nM (active),372 nM (active),,469 nM (active),148 nM (active),418 nM (active),
C=C[C@@H]1CN2CCC1C[C@@H]2[C@@H](O)c1ccnc2ccccc12 (stereo partly drawn),,23500 nM (active),5900 nM (active),,,5260 nM (active),,,,23500 nM (active),9350 nM (active),,
COc1ccc(CC2NCCc3cc(OC)c(OC)cc32)cc1OC (stereo not drawn),inactive,inactive,,,inactive,inactive,,inactive,,,inactive,,
C[C@]12COC(=O)C[C@@H]1CC[C@@H]1[C@H]2CC[C@@]2(C)[C@H]1CC[C@]2(C)O,inactive,inactive,,,,inactive,,inactive,inactive,,inactive,inactive,inactive
CCCN1CCO[C@@H]2c3cc(O)ccc3OC[C@@H]21,inactive,,,inactive,inactive,inactive,,inactive,,,inactive,,inactive
COC[C@H]1OC(=O)c2coc3c2[C@@]1(C)C1=C(C3=O)[C@@H]2CC[C@H](O)[C@@]2(C)C[C@@H]1OC(C)=O,3720 nM (active),6.6 nM (active),5260 nM (active),332 nM (active),6620 nM (active),3720 nM (active),,,1480 nM (active),1180 nM (active),,3320 nM (active),
CC(O)=C(C#N)C(=O)Nc1cc(Br)ccc1Br,,inactive,,,,5260 nM (active),,inactive,,,7430 nM (active),,
C[C@@H]1[C@H](O)[C@@H](C)C=CC=CCCC=CC=CC=CC=C[C@H](O[C@H]2O[C@@H](C)[C@H](O)[C@@H](N)[C@@H]2O)CC2O[C@](O)(C[C@@H](O)[C@H](O)CC[C@@H](O)C[C@@H](O)C[C@@H](O)CC(=O)O[C@H]1C)C[C@H](O)[C@H]2C(=O)O,inactive,,inactive,inactive,,inactive,,inactive,inactive,,inactive,inactive,inactive
C=C[C@@H]1CN2CCC1C[C@H]2[C@H](O)c1ccnc2ccccc12 (stereo partly drawn),18700 nM (active),,inactive,,inactive,inactive,,14800 nM (active),,20900 nM (active),,,
CC(=O)O[C@@]12CO[C@H]1C[C@H](O)[C@@]1(C)C(=O)[C@H](O)C3=C(C)[C@@H](O)C[C@@](O)([C@@H](OC(=O)c4ccccc4)[C@@H]21)C3(C)C,1050 nM (active),,,2640 nM (active),2090 nM (active),,,1050 nM (active),,1480 nM (active),3320 nM (active),,
COc1ccc2c(c1)CN(C)CC2c1ccc(Cl)c(Cl)c1 (stereo not drawn),,23500 nM (active),23500 nM (active),20900 nM (active),10500 nM (active),16600 nM (active),,,7430 nM (active),23500 nM (active),18700 nM (active),,14800 nM (active)
Cc1c(C(=O)c2cccc3ccccc23)c2cccc3c2n1[C@H](CN1CCOCC1)CO3,23500 nM (active),14800 nM (active),,26400 nM (active),,8330 nM (active),16600 nM (active),23500 nM (active),,23500 nM (active),,16600 nM (active),
Cc1nc(-c2ccc(-c3ccc(C(=O)N4CCc5cc6c(cc54)C4(CCN(C)CC4)CO6)cc3)c(C)c2)no1,inactive,,inactive,inactive,,inactive,,inactive,,,inactive,,inactive
CC[C@H]1C=CC=CC[C@@H](C)[C@H](O)[C@@](C)(O)C(=O)[C@@H](C)[C@H](O)[C@@H](C)C(=O)[C@@H](C)[C@H](O)[C@@H](C)C=CC(=O)O[C@@H]2[C@@H](C)[C@H](CC1)O[C@]1(CC[C@H](C)[C@H](C[C@@H](C)O)O1)[C@H]2C,,1 nM (active),5.9 nM (active),2.1 nM (active),1 nM (active),1 nM (active),,,1 nM (active),13.2 nM (active),,18700 nM (active),
C[C@@H]1CC[C@H]2[C@@H](C)C(=O)O[C@@H]3O[C@@]4(C)CC[C@H]1[C@]32OO4,,,,332 nM (active),inactive,5900 nM (active),,1480 nM (active),,1180 nM (active),inactive,13.2 nM (active),inactive
C[C@H]([C@H](O)CCC(C)(C)O)[C@H]1CC[C@@]2(O)C3=CC(=O)[C@@H]4C[C@@H](O)[C@@H](O)C[C@]4(C)[C@@H]3CC[C@]12C,inactive,inactive,,,inactive,inactive,inactive,inactive,,inactive,inactive,,
C[C@]12Cc3cn[nH]c3C[C@@H]1CC[C@@H]1[C@H]2CC[C@@]2(C)[C@H]1CC[C@]2(C)O,,,,,inactive,inactive,,,inactive,inactive,,14800 nM (active),
